{
  "source": "PubChem BioAssay (NCATS)",
  "note": "Results filed as inconclusive are left out. Activity calls are given as the source filed them. Calls follow the shape of the dose curve; as a rule, active = well fitted cell-killing curve with a large enough effect; inconclusive = small, poorly fitted or top-dose-only effect; inactive = flat fitted curve, though single readings scatter. Peptide text beside a SMILES is read from it. * marks the point of attachment. Cbz = O=C(OCc1ccccc1)*",
  "data": [
    {"test": "Quantitative highthroughput screen to assess conditional lethalithy of P12 Ichikawa cells grown in RPMI1640 with dialyzed fetal bovine serum (RPMI+ds) (AID 1963880); also: nearly all actives have a fitted effect of over 35% in size; also: potency is read from the fitted curve at half-maximal effect", "details": "ATP luminescence, 48 h; Potency: P12-Ichikawa viability; series mostly up to 45.8 µM; viability: at the top concentration", "from_the_text": "Assay Provider: Jason Cantor Ph.D.\nDepartment of Biochemistry\nUniversity of Wisconsin-Madison, Madison, WI, USA\nChemical screening studies have identified drug sensitivities across hundreds of cancer cell lines but most putative therapeutics fail to translate. Discovery and development of drug candidates in models that more accurately reflect nutrient levels in human blood is a major challenge. Here we performed high-throughput screens in conventional versus Human Plasma-Like Medium (HPLM) to identify compounds that were \"missed\" when screening using the artificial culture condition. Sets of conditional anticancer compounds spanned phases of clinical development and included non-oncology drugs were assessed. […] We also traced conditional phenotypes for several chemotherapeutics to availability of HPLM-specific metabolites and confirmed others for compounds whose reported targets are encoded by nonessential genes. Our findings establish generalizable strategies for exploiting conditional lethality in HPLM to reveal therapeutic candidates and mechanisms of action in cancer cells.\nDescribed herein are the results of each viability screens against three cell lines: NOMO1 (an acute myeloid leukemia cell line); P12-Ichikawa (a T-cell acute lymphoblastic leukemia); and SEM (a B-cell ALL). Each assay was screened using 3 different cell culture media: homemade human plasma-Like medium with 10% dialyzed fetal bovine serum (HPLM+ds); RPMI1640 with 10% untreated FBS and 5mM glucose (RPMI+s); and RPMI1640 with 10% dialyzed fetal bovine serum and 5 mM glucose (RPMI+ds).\nPROTOCOL TABLE (as described by Inglese J, Shamu CE and Guy RK. 2007)\nSEQUENCE No. (e.g., 1, 2, 3, etc.); […] (e.g., Cells, Incubation, Reagent, etc.); VALUE and DESCRIPTION.\n1; Cells; 5 uL; white, solid bottom 1536-well Greiner assay plate.\n2; Compounds; 23 nL; Kalypsis pin tool (Wako USA) equipped with a 1536-well pin head to transfer to the assay plates.\n3; Incubation; 48 hours; 37C incubation.\n4; Reagent; 3 uL; CellTiter Glo (Promega).\n5; Incubation; 5 min, room temperature\n6; Detection; Luminescence, Viewlux PerkinElmer.\nNOTES (numbers refer to Sequence numbers above)\n1. Briefly, 5 ul of cell reagent was dispensed using a Multidrop Combi Dispenser. The NOMO1 and SEM cells were plated at 500 cells/well and the P12-Ichikawa line at 1000 cells/well.\n2. After seeding the cells, 23 nL of MIPE 4.1 library compounds (in DMSO) were added to each plate using a Kalypsys 1536 Pintool dispenser. Bortezomib at final concentration of […] and DMSO were added to each plate as positive and negative controls respectively. For each screen, MIPE 4.1 compounds were added over an eleven-point concentration range […] in 3-fold dilutions.\n3. Each plate was covered with a stainless steel gasketed lid to prevent evaporation and incubated for 48 hour at 37C, 95% relative humidity, and 5% CO2.\n4-5. Three microliter CellTilter-GloTM luminescent substrate mix (Promega) reagent was added to the assay plate and incubated at room temperature for 5 min.\n6. The luminescence signal was measured using a ViewLux (PerkinElmer) multiplate reader with a 2 second exposure time per plate. Data for each compound were normalized as percent viability such that measurements for DMSO and the empty well controls in each plate were defined as 100% and 0%, respectively.", "values": [
      {"smiles": "CCCc1nc(C(C)(C)O)c(C(=O)O)n1Cc1ccc(-c2ccccc2-c2nn[nH]n2)cc1", "viability": "114% (inactive)"},
      {"smiles": "CCOC(=O)C1=C(N)Oc2ccc(Br)cc2C1C(C#N)C(=O)OCC", "note": "(stereo not given)", "viability": "93.3% (inactive)"},
      {"smiles": "N[C@H]1CN(c2c(F)cc3c(=O)c(C(=O)O)cn(C4C[C@@H]4F)c3c2Cl)CC12CC2", "note": "(stereo not given in full)", "viability": "107% (inactive)"},
      {"smiles": "COCCCOc1cc(C[C@@H](C[C@H](N)[C@@H](O)C[C@H](C(=O)NCC(C)(C)C(N)=O)C(C)C)C(C)C)ccc1OC", "viability": "85.1% (inactive)"},
      {"smiles": "Nc1ccn(C2CO[C@H](CO)O2)c(=O)n1", "note": "(stereo not given in full)", "viability": "110% (inactive)"},
      {"smiles": "CCCCC(C)(C)[C@H](O)C=C[C@H]1[C@H](O)CC(=O)[C@H]1CC=CCCCC(=O)O", "Potency": "23.5 µM (active)"},
      {"smiles": "COc1cc2ncnc(Nc3ccc(F)c(Cl)c3)c2cc1OCCCN1CCOCC1", "viability": "90.4% [at 92.2 µM] (inactive)"},
      {"smiles": "COc1cc(C(C)C)c(Oc2cnc(NC(CO)CO)nc2N)cc1I", "viability": "88% (inactive)"},
      {"smiles": "C[C@H](NC(=O)C(=O)Nc1ccccc1C(C)(C)C)C(=O)N[C@@H](CC(=O)O)C(=O)COc1c(F)c(F)cc(F)c1F", "Potency": "14.8 µM (active)"},
      {"smiles": "CC(C)[C@@H](CS(=O)(=O)C(C)C)N1C(=O)[C@@](C)(CC(=O)O)C[C@H](c2cccc(Cl)c2)[C@H]1c1ccc(Cl)cc1", "Potency": "1.17 µM (active)"},
      {"smiles": "CC(C=CC=C(C)C=CC1=C(C)CCCC1(C)C)=CC=CC=C(C)C=CC=C(C)C=CC1=C(C)CCCC1(C)C", "viability": "86% (inactive)"},
      {"smiles": "O=c1[nH]c(-c2ccc(C(F)(F)F)cc2)nc2c1CSCC2", "viability": "94.3% (inactive)"},
      {"smiles": "O=C(O)c1cc(=O)[nH]c(=O)[nH]1", "viability": "98.1% (inactive)"},
      {"smiles": "COc1ccc2cc([S+]([O-])Cc3ncc(C)c(OC)c3C)nc2c1", "viability": "88.2% (inactive)"},
      {"smiles": "CNCc1ccc(-c2[nH]c3cc(F)cc4c3c2CCNC4=O)cc1", "viability": "89.6% (inactive)"},
      {"smiles": "Cc1ccccc1C(C(=O)NC1CCCC1)N(C(=O)Cn1cnc2ccccc21)c1cccc(F)c1", "note": "(stereo not given)", "viability": "99% (inactive)"},
      {"smiles": "CNC1CCC(N(Cc2cccc(-c3ccncc3)c2)C(=O)c2sc3ccccc3c2Cl)CC1", "note": "(stereo not given)", "Potency": "1.66 µM (active)"},
      {"smiles": "O=C(O)c1cccc(-c2noc(-c3ccccc3F)n2)c1", "viability": "107% (inactive)"},
      {"smiles": "N#CC1(c2ccc(NC(=O)c3cccnc3NCc3ccncc3)cc2)CCCC1", "viability": "95.8% (inactive)"},
      {"smiles": "CNC1[C@H](O)C(O[C@@H]2C(O)C(O[C@H]3O[C@H]([C@@H](C)NC)CC[C@H]3N)[C@@H](N)C[C@H]2N)OC[C@]1(C)O", "note": "(stereo not given in full)", "viability": "105% (inactive)"},
      {"smiles": "Clc1ccc(Nc2nnc(Cc3ccncc3)c3ccccc23)cc1", "viability": "97% (inactive)"},
      {"smiles": "CC1=C(C(=O)O)N2C(=O)[C@@H](NC(=O)C(N)c3ccccc3)[C@H]2SC1", "note": "(stereo not given in full)", "viability": "94.3% (inactive)"},
      {"smiles": "Cn1cnc2c(F)c(Nc3ccc(Br)cc3F)c(C(=O)NOCCO)cc21", "viability": "79.1% (inactive)"},
      {"smiles": "c1ccc2c(Oc3nc(Nc4ccc(N5CCOCC5)cc4)c4ncn(C5CCCCC5)c4n3)cccc2c1", "viability": "91% (inactive)"},
      {"smiles": "N#CC1(c2cccc(C(=O)Nc3cc(Oc4ccc5nc(NC(=O)C6CC6)sc5n4)ccc3F)c2Cl)CC1", "Potency": "2.64 µM (active)"},
      {"smiles": "O=c1c(O)c(-c2cc(O)c(O)c(O)c2)oc2cc(O)cc(O)c12", "viability": "102% (inactive)"},
      {"smiles": "CC1(C)SCCN(S(=O)(=O)c2ccc(OCC#CCO)cc2)[C@@H]1C(=O)NO", "viability": "97.3% (inactive)"},
      {"smiles": "COc1cccc(N(C)C(=S)Oc2ccc3c(c2)CCCC3)n1", "viability": "86.4% (inactive)"},
      {"smiles": "Cc1cccc(Nc2nc(N[C@@H]3CCCC[C@H]3N)ncc2C(N)=O)c1", "Potency": "1.87 µM (active)"},
      {"smiles": "Cc1cn(-c2cc(NC(=O)c3ccc(C)c(Nc4nccc(-c5cccnc5)n4)c3)cc(C(F)(F)F)c2)cn1", "Potency": "1.05 µM (active)"},
      {"smiles": "CN1CC(=O)N2C(Cc3c([nH]c4ccccc34)[C@H]2c2ccc3c(c2)OCO3)C1=O", "note": "(stereo not given in full)", "viability": "97.7% (inactive)"},
      {"smiles": "C[C@H]1[C@H](NC(=O)C(=NOC(C)(C)C(=O)O)c2csc(N)n2)C(=O)N1S(=O)(=O)O", "viability": "97.5% (inactive)"},
      {"smiles": "COc1ccc(Nc2cc(-c3cnc(N)nc3)nc(N3CCOCC3)n2)cn1", "Potency": "2.64 µM (active)"},
      {"smiles": "O=C1NC(=O)C(c2cnc3ccccn23)=C1c1cn2c3c(cc(F)cc13)CN(C(=O)N1CCCCC1)CC2", "Potency": "5.88 µM (active)"},
      {"smiles": "Nc1cccc2c1C(=O)N(C1CCC(=O)NC1=O)C2=O", "note": "(stereo not given)", "Potency": "14.8 µM (active)"},
      {"smiles": "CC(=O)O[C@H]1C[C@@H]2CC[C@H]3[C@H]4C[C@H]([N+]5(C)CCCCC5)[C@@H](OC(C)=O)[C@@]4(C)CC[C@@H]3[C@@]2(C)C[C@H]1N1CCCCC1", "viability": "103% (inactive)"},
      {"smiles": "NC(N)=Nc1nc(CSCCC(N)=NS(N)(=O)=O)cs1", "viability": "87.1% (inactive)"},
      {"smiles": "CN(C)CC(C)(C)CNc1nn2c(-c3ccccc3)nnc2cc1C1CCC1", "Potency": "18.7 µM (active)"},
      {"smiles": "C[C@]12C=CC(=O)N[C@@H]1CC[C@H]1[C@H]3CC[C@@H](C(=O)Nc4cc(C(F)(F)F)ccc4C(F)(F)F)[C@@]3(C)CC[C@@H]12", "viability": "97.4% (inactive)"},
      {"smiles": "CC(C)C[C@@H](C=O)NC(=O)[C@H](CC(C)C)NC(=O)[C@H](CC(C)C)NC(=O)OCc1ccccc1", "note": "(Cbz-Leu-Leu-Leu-aldehyde)", "Potency": "2.64 µM (active)"}
    ]}
  ]
}
